# Whole data set: some 39,000 sequences, median “fluorescence intensity (a.u.)” near 4,300, cut for the highest 2% near 39,000. The sample as a whole holds a higher share of the highest values than the screen did.
# Target: T1, OsSMF1 (Oryza sativa, UniProt Q6ZLB0 1-436)
# T1 sequence: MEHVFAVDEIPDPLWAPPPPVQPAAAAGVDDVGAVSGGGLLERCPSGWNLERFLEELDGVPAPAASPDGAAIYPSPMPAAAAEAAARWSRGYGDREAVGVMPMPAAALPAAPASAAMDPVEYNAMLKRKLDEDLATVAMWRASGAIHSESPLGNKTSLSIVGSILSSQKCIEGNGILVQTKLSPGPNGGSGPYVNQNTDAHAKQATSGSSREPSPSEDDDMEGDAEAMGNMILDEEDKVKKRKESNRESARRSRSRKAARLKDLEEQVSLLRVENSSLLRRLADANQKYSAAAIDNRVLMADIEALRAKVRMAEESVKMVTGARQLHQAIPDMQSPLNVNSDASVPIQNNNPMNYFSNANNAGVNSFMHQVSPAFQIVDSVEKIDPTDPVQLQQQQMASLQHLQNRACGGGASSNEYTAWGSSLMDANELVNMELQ
# Assay: protein-binding microarray (RPBM); PBS, 2% BSA, 51.3 ng/ul salmon testes DNA, 50 uM zinc acetate, 200 nM TF, 25 C, 1 h; high values mean tight binding
# Details: protein: recombinant; tags: N-terminal polyhistidine and DsRed monomer fusion (pET32a); chain copies: 2; label: CyDye5-dUTP incorporated in the synthesized complementary strand; 3' TTTTT single-stranded linker to array surface; dsDNA, one strand shown
# Method in brief: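 Binding signal here means per-feature fluorescence intensity in arbitrary units. The values were read on an Axon 4000B scanner after a custom Agilent array, double-stranded by primer extension with Cy5-dUTP, was incubated with 200 nM protein at 25 °C for 1 h in PBS with 2% BSA, salmon testes DNA and 50 µM zinc acetate, then washed. The proteins were transcription factors with an N-terminal polyhistidine tag and DsRed, expressed in E. coli BL21-CodonPlus and purified on Ni–NTA.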
row,Sequence,binding signal
1,CCTCCGCCTTGTCCGCGTCCACGTCCACGGCCGCCGCCACCGGAGTCACCTAGTGCAG,6310 fluorescence intensity (a.u.)
2,CCGCCTGACACGTGTAAGAGCAAGTTTAATAGTATAGCCCCGGAGTCACCTAGTGCAG,13800 fluorescence intensity (a.u.)
3,TCTCCATAAGAGCACCCACCAACTCAGCCTCTCCTCCCATCGGAGTCACCTAGTGCAG,3340 fluorescence intensity (a.u.)
4,TCTGGTCTTTCCGCGTGTCGACGACCACGGTGGCGGTGCACGGAGTCACCTAGTGCAG,3540 fluorescence intensity (a.u.)
5,TTGTTGAACTATAGGGTAGATGTGATATGTAAGAATTGCCCGGAGTCACCTAGTGCAG,3280 fluorescence intensity (a.u.)
6,GCCTTCTTCCTCGCCTGCGGCCGTCTCCGCCACCTCGACCCGGAGTCACCTAGTGCAG,4040 fluorescence intensity (a.u.)
7,GTGTGAGGTTCATGCTGGGCGGTGACGCGACGGCGGAGACCGGAGTCACCTAGTGCAG,6730 fluorescence intensity (a.u.)
8,CCATCCCATGGTGGGCCGGTTAGTTCTGTTCCTGGGCCATCGGAGTCACCTAGTGCAG,64400 fluorescence intensity (a.u.)
9,TTATTTTAGTGCCACGTAAGCGACACGTCGATGCCACATGCGGAGTCACCTAGTGCAG,23000 fluorescence intensity (a.u.)
10,GAAAATTTGAGCAAAATTTAGTTGAATTTGAACAAATATTCGGAGTCACCTAGTGCAG,6670 fluorescence intensity (a.u.)
11,GCGTCATCATGACATGCCACGTCAGCACATGGAGCGGGTTCGGAGTCACCTAGTGCAG,26100 fluorescence intensity (a.u.)
12,TTTCTCCACGTCAGCGAAACCACCTATATATATACTGCCACGGAGTCACCTAGTGCAG,14300 fluorescence intensity (a.u.)
13,TGGGTGTAATTGTTTCCTCGATTTCGCTGGCATGTACTTTCGGAGTCACCTAGTGCAG,3780 fluorescence intensity (a.u.)
14,GGATTGGCGACTCGACGTTGACAACATGACATATGAGGTACGGAGTCACCTAGTGCAG,4210 fluorescence intensity (a.u.)
15,GAGAGGGGTGCGCAGTGTGTTGTGGTGGTGCACATGACGGCGGAGTCACCTAGTGCAG,3510 fluorescence intensity (a.u.)
16,GGCTTCCCGCGCCACAAGCTTTGCCGCCACCTCCTCCTCGCGGAGTCACCTAGTGCAG,3230 fluorescence intensity (a.u.)
17,CGCCCACCTATCTTACCACTGACACATTGGCCCCACCACCCGGAGTCACCTAGTGCAG,4120 fluorescence intensity (a.u.)
18,GAGGAGTGGGAGGAAAATGAGTGGTGGGGAAAGGATAGGGCGGAGTCACCTAGTGCAG,4150 fluorescence intensity (a.u.)
19,CACGGACGCAAGGGGCCTGCTAAGCCTCTACAACGCAGCGCGGAGTCACCTAGTGCAG,41800 fluorescence intensity (a.u.)
20,GAGGAAGAACCTTACGCTCAAACGAAACGGAACCAGTAGGCGGAGTCACCTAGTGCAG,55100 fluorescence intensity (a.u.)
21,ATAAAGAATATGTAGAATTGGAACTATGCTAAGAGAAGAGCGGAGTCACCTAGTGCAG,3280 fluorescence intensity (a.u.)
22,ATTAGTTTTATTAAATCTTACATTGAATATATTTTGATAACGGAGTCACCTAGTGCAG,3390 fluorescence intensity (a.u.)
23,CAGTCCACATAACCTGAACCCAGCGTCAATCCGCAAGCAACGGAGTCACCTAGTGCAG,40200 fluorescence intensity (a.u.)
24,GGTTTAGACGTGGCGGTGGTGGGTGGCGTACGTTTGGGTTCGGAGTCACCTAGTGCAG,5180 fluorescence intensity (a.u.)
25,ATTTTATTGCCACATAAGCGCCACGTCAATGCCACGTGGGCGGAGTCACCTAGTGCAG,56000 fluorescence intensity (a.u.)
26,CTCCTCTCCCGCGCGCCACGCCCTCCCTCCCCTTCCCCTTCGGAGTCACCTAGTGCAG,4060 fluorescence intensity (a.u.)
27,ACCAATCGCATGACGATATTCCCGCTCCCACAATCGCGTTCGGAGTCACCTAGTGCAG,3550 fluorescence intensity (a.u.)

row,Sequence,binding signal
1,TTAGCTTCACAGTTCACTGTAGCGTCTAGAAGAGGAACAGCGGAGTCACCTAGTGCAG,63300 fluorescence intensity (a.u.)
2,AATACTTTATGCAGGTGTTCAAATGTTCGATGTGACAGGGCGGAGTCACCTAGTGCAG,3150 fluorescence intensity (a.u.)
3,TCTTTCTGCACTTTCTCTGAACGTGGATAAGACATAACCGCGGAGTCACCTAGTGCAG,8130 fluorescence intensity (a.u.)
4,CGTGTTCGATTCCGCTGCTATCCACGTCGCTACGCGCCACCGGAGTCACCTAGTGCAG,7020 fluorescence intensity (a.u.)
5,GGCCGGAGGGCGGCCTCGGTGGCGTGGAGTTGGCAGCGGGCGGAGTCACCTAGTGCAG,3770 fluorescence intensity (a.u.)
6,AGATCACACACAACACGCACATCACGAACCGGACCAAACCCGGAGTCACCTAGTGCAG,3660 fluorescence intensity (a.u.)
7,CAACACCCAACCCCAATTGGTCGCGGTGGGTCGGACGGACCGGAGTCACCTAGTGCAG,34900 fluorescence intensity (a.u.)
8,GGTGACAATTGTCATTTGCTCAGCAACTAACATTACTAAACGGAGTCACCTAGTGCAG,18200 fluorescence intensity (a.u.)
9,CCTTCCCTAGGGGCGGAGCCACGTAGCTTGGGCCCCACACCGGAGTCACCTAGTGCAG,6430 fluorescence intensity (a.u.)
10,GACGTGATAAAGAAGTTCAGATTTAGAAATAAATTTGAAGCGGAGTCACCTAGTGCAG,3820 fluorescence intensity (a.u.)
11,TATATACTCTCTTCGTTTCAAAATGTTTGACGCCGTTAACCGGAGTCACCTAGTGCAG,3670 fluorescence intensity (a.u.)
12,CCACACACCATTGCCGCATCATCCACCACCGCCTCCTCAGCGGAGTCACCTAGTGCAG,5210 fluorescence intensity (a.u.)
13,ATATTTAACAACGGATCAAATGATAGGAAAATAATTAATACGGAGTCACCTAGTGCAG,4700 fluorescence intensity (a.u.)
14,TGTGAATTACTAGTAGTACGTAAGCATAAATACGCCACCCCGGAGTCACCTAGTGCAG,3550 fluorescence intensity (a.u.)
15,CTAGAAGTTACCAAGGTACCAGAGCAGACACCTAAGCAGCCGGAGTCACCTAGTGCAG,3370 fluorescence intensity (a.u.)
16,TTTGCCATTAGCGTACTCACCTAATCTAATCATCGGATTACGGAGTCACCTAGTGCAG,48900 fluorescence intensity (a.u.)
17,TGAGCCCATTCTATCTTGTACCAATTTGTGGGATATGGCCCGGAGTCACCTAGTGCAG,41000 fluorescence intensity (a.u.)
18,GTCCCGCGCATTGGCGACGCGCGACCGGCACGGTCCCGCACGGAGTCACCTAGTGCAG,13500 fluorescence intensity (a.u.)
19,CGTAGAGGAATAACAATGGAACGTCATCCCTCTCTGTTCGCGGAGTCACCTAGTGCAG,4120 fluorescence intensity (a.u.)
20,ATCGAATGATCTAACGGCTCACACACTCCCACGCACTTTGCGGAGTCACCTAGTGCAG,3290 fluorescence intensity (a.u.)
21,GATCAACCTTATTTCTGCAAGCAAATCAAAGAAACAAGCACGGAGTCACCTAGTGCAG,41700 fluorescence intensity (a.u.)
22,CCAAATAGACTCTTACTTATAAGGGTTGAGTCTAGAGTGACGGAGTCACCTAGTGCAG,6050 fluorescence intensity (a.u.)
23,CGCACTCAGCTTGTTCCTCTAACTGTACACAGTGGTACTTCGGAGTCACCTAGTGCAG,26500 fluorescence intensity (a.u.)
24,ACACATTCCATATCCTTGGACTAATTCACGAGACGAATCTCGGAGTCACCTAGTGCAG,40900 fluorescence intensity (a.u.)
25,ATCTCCATCTGGCGAGCAGAGGCCGGGGAGGGAGGGGCGCCGGAGTCACCTAGTGCAG,3870 fluorescence intensity (a.u.)
26,GATGCACCACTGCTGCGTCGCACGTTCCACCCCATTCCACCGGAGTCACCTAGTGCAG,3520 fluorescence intensity (a.u.)
27,GCACATCTTCCTTAATTGCCAAAAGAGTAAATTTCACGAACGGAGTCACCTAGTGCAG,43300 fluorescence intensity (a.u.)
